From publication PMC4336329 (PLoS ONE, 2015)
About 14,000 (4.5%) of roughly 310,000 compounds showed an effect of 50% or more. Effects have a minus sign here. Shown is part of a subset that was picked to be rich in strong results.

Biological target: human ether-à-go-go-related gene (hERG) potassium channel (human, UniProt Q12809)
Experiment: primary screen, population patch clamp on CHO cells stably expressing hERG; higher = less effect of the substance
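Note: peak tail current of the secondary pulse compared with the same well before compound.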

human ether-à-go-go-related gene (hERG) potassium channel, sequence (Q12809 whole entry, looked up): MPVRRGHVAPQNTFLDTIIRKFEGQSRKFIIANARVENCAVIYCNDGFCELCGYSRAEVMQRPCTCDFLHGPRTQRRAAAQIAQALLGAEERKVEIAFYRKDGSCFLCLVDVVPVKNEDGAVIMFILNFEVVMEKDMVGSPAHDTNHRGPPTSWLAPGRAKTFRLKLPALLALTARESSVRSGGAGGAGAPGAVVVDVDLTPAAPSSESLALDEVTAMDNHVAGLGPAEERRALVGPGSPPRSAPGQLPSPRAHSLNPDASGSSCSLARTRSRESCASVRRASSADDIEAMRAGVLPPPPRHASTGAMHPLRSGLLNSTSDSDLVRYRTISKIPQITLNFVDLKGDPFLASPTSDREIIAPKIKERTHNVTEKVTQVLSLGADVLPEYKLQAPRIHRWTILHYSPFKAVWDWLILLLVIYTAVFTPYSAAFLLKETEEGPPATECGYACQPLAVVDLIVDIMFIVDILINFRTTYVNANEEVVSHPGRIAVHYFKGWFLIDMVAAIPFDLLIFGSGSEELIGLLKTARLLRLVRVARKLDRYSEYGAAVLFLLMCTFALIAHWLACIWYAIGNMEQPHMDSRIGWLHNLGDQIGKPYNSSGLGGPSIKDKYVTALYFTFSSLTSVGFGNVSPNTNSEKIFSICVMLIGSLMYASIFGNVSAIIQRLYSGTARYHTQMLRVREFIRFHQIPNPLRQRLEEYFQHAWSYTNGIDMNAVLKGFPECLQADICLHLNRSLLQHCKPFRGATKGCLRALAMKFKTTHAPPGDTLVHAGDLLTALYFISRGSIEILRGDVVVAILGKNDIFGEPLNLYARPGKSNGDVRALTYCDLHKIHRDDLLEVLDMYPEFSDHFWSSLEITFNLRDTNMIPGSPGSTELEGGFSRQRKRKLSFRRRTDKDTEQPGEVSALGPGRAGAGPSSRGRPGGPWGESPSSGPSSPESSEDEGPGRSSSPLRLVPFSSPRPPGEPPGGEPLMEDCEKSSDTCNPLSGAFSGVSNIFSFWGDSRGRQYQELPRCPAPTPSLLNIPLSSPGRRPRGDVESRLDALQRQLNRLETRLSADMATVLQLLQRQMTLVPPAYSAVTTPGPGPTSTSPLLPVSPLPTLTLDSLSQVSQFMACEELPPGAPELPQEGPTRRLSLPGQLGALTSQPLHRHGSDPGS

Row | Compound | hERG current change (%, negative = inhibition) at 10uM [%]
1 | CCCCCNCc1ccc(OCc2ccc(Cl)nc2)c(OC)c1 | -45.8
2 | COc1ccc(/C=C/C(=O)NCC(=O)N/N=C/c2cccnc2)cc1 | -14.9
3 | O=C(NC1CCCCCC1)C(=S)NCc1ccccc1 | 5.94
4 | CCN(CC(=O)NCc1ccco1)S(=O)(=O)c1ccc(OC)cc1 | 3.31
5 | CC(C)CCNCC(O)CON=C1c2ccccc2-c2ccccc21 (stereo not shown) | -32.2
6 | Cc1cc(Nc2ccc3c(c2)OCCO3)n2nc(C)nc2n1 | -9.32
7 | CCCCCCCNC(=O)CC(NS(=O)(=O)c1ccc(NC(C)=O)cc1)C(C)C (stereo not shown) | 3.19
8 | COC(=O)C1C(O)=C(C(C)=N)C(=O)CC1(C)C (stereo not shown) | 22.9
9 | O=C(CN1CCN(S(=O)(=O)c2ccc(Br)cc2)CC1)N/N=C/c1cccs1 | -58.4
10 | Cn1c(NCc2ccccc2)nc2c1c(=O)n(Cc1ccc(Br)cc1)c(=O)n2C | 4.56
11 | Cc1cc(C)c(NC(=O)C2CCN(C(=O)c3ccco3)CC2)c(C)c1 | 19.9
12 | c1ccc(Nc2c3c(nc4ncnn24)CCC3)cc1 | -54.5
13 | Cc1ccc(-n2c(CSc3nc(C)cc(C)n3)nnc2SCC(=O)NCc2ccco2)cc1 | -38.7
14 | CCOC(=O)C1=C(C)Nc2nc(SC)nn2C1c1ccc(C(=O)OC)cc1 (stereo not shown) | 5.26
15 | O=C(CN1C(=O)c2ccccc2S1(=O)=O)NCCSCc1c(F)cccc1Cl | -29.7
16 | CCN(CC)C(=O)C1CCCN(c2ccc([N+](=O)[O-])cc2/C=N/NC(=O)c2cccc(Br)c2)C1 (stereo not shown) | -0.713
17 | CCc1ccc(NC(=O)CN2CCCN(S(=O)(=O)c3ccc(F)cc3)CC2)cc1 | -63.9
18 | Cc1ccc(OCC(=O)Nc2ccc(CN3CCCCC3)cc2)c(C)c1 | -69.4
19 | O=C(CSc1nnc(SCc2ccc(Cl)cc2)s1)N1CCN(C(=O)c2ccco2)CC1 | -33.7
20 | CSc1ccccc1OCc1cc(C(=O)N2CCC[C@H]2C(N)=O)no1 | 5.26
21 | CCCCCCCCCCOC(=O)Cn1c(COc2ccccc2C)[n+](C)c2ccccc21.[Cl-] | -72.5
22 | [N-]=[N+]=NCCN1CCN(CCc2ccccc2)CCC1=O | 9.16
23 | COc1ccc([C@H]2CC(=O)C=C(c3ccc(F)cc3OCc3ccccc3)C2)cc1OC | 12.1
24 | CCOc1ccc(C(=O)NNC(=O)CCNC(=O)c2ccco2)cc1OC | 12.9
25 | O=C1Nc2ccc(Br)cc2C(c2ccccc2)=NC1O (stereo not shown) | 13.1
26 | CC(=O)Nc1sc2c(c1C(N)=O)CCN(Cc1ccccc1)C2.Cl | -23.3

Row | Compound | hERG current change (%, negative = inhibition) at 10uM [%]
27 | COC(=O)c1sccc1NC(=O)Nc1ccc(OC)cc1OC | -20.3
28 | Cc1cccc2cc(CN(CCN(C)C)C(=S)Nc3ccccc3)c(=O)[nH]c12 | -24
29 | COc1cccc(CC(=O)OCC(=O)N(C)CC(=O)Nc2ccc(F)cc2)c1 | -9.44
30 | CCOC(=O)c1ccc(Nc2nc(C)cc(C)n2)cc1 | 16.7
31 | COc1ccccc1CNC(=O)Cn1cccc1C(=O)c1ccccc1 | 8.74
32 | COc1ccccc1CNC(=O)C/C(C)=N/NC(=O)COc1ccc(C)cc1Br | -63.9
33 | CCC(C(=O)NC1CCCCCC1)n1nc(C)c2c(C)n(-c3ccccc3)nc2c1=O (stereo not shown) | -23.4
34 | COc1cc(OC)c(/C=N/NC(=O)c2ccc(Cn3nc([N+](=O)[O-])cc3C)cc2)c(OC)c1 | -37.1
35 | CN1CCc2c1nc1ccccc1c2N.O=C(O)c1cc([N+](=O)[O-])ccc1Cl | -9.41
36 | Cc1cc2ccccc2c(=O)n1CC(=O)NCCC1=CCCCC1 | 8.01
37 | Nc1c(C(=O)CSc2nccn2-c2ccc(Cl)cc2)c(=O)[nH]c(=O)n1C1CC1 | 17.5
38 | COc1ccc(S(=O)(=O)N(CC(=O)NCc2cccnc2)Cc2ccccc2)cc1 | -76.5
39 | CN(C(=O)COC(=O)c1ccc2c(c1)NC(=O)CS2)C1CCS(=O)(=O)C1 (stereo not shown) | 31.3
40 | CC(=O)Nc1ccc(S(=O)(=O)NCc2ccc3[nH]c(C)cc3c2)cc1 | 21
41 | COC(=O)c1ccc(COc2cccc3c2OC(C)(C)C3)cc1 | 28.7
42 | C[C@@H](C(=O)O)[C@H]1C[C@]1(C)[C@H](NC(=O)OCc1ccccc1)c1ccccc1 | 4.41
43 | COc1cccc2c(=O)cc(C)n(CC(=O)Nc3ccc(Br)cc3)c12 | 12.8
44 | CCC(C)/C(C)=N/NC(=O)CSc1nc2ccccc2[nH]1 (stereo not shown) | 2.26
45 | CCOc1ccc2oc(C(=O)NCc3ccccc3CN3CCCC3)c(C)c2c1 | -66.2
46 | O=C(CSc1ccc(Cl)cc1)N1CCN(c2ccc(Cl)cc2[N+](=O)[O-])CC1 | -61.5
47 | Cc1ccc(CNC(=O)CCCNC(=O)c2ccc(Cl)cc2)n1C | 2.05
48 | Cc1cc(Cl)ccc1OCC(=O)NCc1ccncc1 | -8.3
49 | CN(NC(=O)c1ccco1)c1nc2ccccc2nc1C(F)(F)F | 0.871
50 | CC(C)C1N=C2c3ccccc3N=C(SCC(=O)c3ccc(O)c(O)c3)N2C1=O (stereo not shown) | -23.1
51 | Cc1ccsc1C(=O)NC1CCCN(Cc2ccc(Cl)cc2)C1 (stereo not shown) | -56.2
52 | S=C1NC(c2ccccc2)=CC(c2ccccc2)N1 (stereo not shown) | 6.64
